Compound activity (PubChem)
RORgamma inh = qHTS for inhibitors of ROR gamma transcriptional activity | AID 2551, 2010 | Nuclear receptor ROR-gamma (Mus musculus), P51450 | actives 5.4% (n = 310,000) | Potency, µM (titrated, usually from 53.6 µM), inactives show at the highest dose activity change, negative = inhibition, actives largely listed as inhibitors | Drosophila S2 Gal4-RORgamma UAS-luciferase reporter, 20 h; note: % is set by controls: 0 for no effect and ±100 for the full control effect; nearly all actives have a fitted effect of over 60% in size
Target sequence (P51450 whole entry, looked up, the tested form may be a part): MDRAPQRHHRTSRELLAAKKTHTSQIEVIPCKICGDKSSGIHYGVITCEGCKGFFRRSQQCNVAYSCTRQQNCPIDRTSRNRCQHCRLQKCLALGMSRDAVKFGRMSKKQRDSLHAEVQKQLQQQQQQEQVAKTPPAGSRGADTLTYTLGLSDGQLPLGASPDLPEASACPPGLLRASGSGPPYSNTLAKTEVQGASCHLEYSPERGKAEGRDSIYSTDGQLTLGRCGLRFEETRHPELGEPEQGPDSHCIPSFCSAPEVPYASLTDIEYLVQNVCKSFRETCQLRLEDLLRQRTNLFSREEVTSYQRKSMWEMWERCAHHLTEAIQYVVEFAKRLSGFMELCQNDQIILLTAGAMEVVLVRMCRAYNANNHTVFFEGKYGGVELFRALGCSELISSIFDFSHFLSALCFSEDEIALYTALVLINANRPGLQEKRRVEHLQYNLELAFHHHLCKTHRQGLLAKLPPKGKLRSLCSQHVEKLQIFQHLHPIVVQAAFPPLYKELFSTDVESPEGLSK
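Stable Schneider cell line, Gal4 DNA-binding domain fused to ROR gamma, UAS-luciferase. Cmpd 1 hr RT → CuSO4 700 uM final → 20 hr RT → luciferase reagent 10 min → luminescence.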
ELG1 repair inh = qHTS screen for small molecules that inhibit ELG1-dependent DNA repair in human embryonic kidney (HEK293T) cells expressing luciferase-tagged ELG1; actives 2.3% (n = 330,000); HEK293T ELG1-luciferase reporter, luminescence, 16 h; DNA damage induced by 5-fluorouridine; AID 504467, 2011; Potency, µM (series often up to 46.1 µM), for the others: at the highest dose activity change, negative = inhibition, usual class: inhibitors; note: % is set by controls: 0 for no effect and ±100 for the full control effect; nearly all actives have a fitted effect of over 55% in size
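Quantitative HTS, concentration-response format. 2,000 cells/well co-treated with 5-fluorouridine and compound, 16 hr in 5% CO2 at 37 °C; ONE-Glo luminescence read after 30 min.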
SW480 rereplic = A quantitative high throughput screen for small molecules that induce DNA re-replication in SW480 colon adenocarcinoma cells. Potency, µM (highest dose often 46.1 µM), without a hit: at the highest dose re-replication activation, usual class: activators. actives 1.8% (n = 340,000). SW480 DNA re-replication, Hoechst DNA content imaging, 48 h; note: % of control where 0% means no effect; nearly all actives have a fitted effect of over 55% in size
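SW480 cells exposed to compounds for 48 hr at 37 C, 5% CO2, then Hoechst-stained 40 min. Nuclear DNA content imaged by fluorescence scanning (405 nm excitation, 500-530 nm emission); re-replication scored as increased high-intensity nuclei.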
MCF10A rerep = A quantitative high throughput screen for small molecules that induce DNA re-replication in MCF 10a normal breast cells. MCF 10A DNA re-replication, Hoechst nuclear intensity, 48 h. Potency, µM (top dose mostly 46.1 µM), for the others: top-dose activity, positive = re-replication, hits mostly activators. actives 2.9% (n = 350,000). AID 624296, 2012; note: % of control where 0% means no effect; nearly all actives have a fitted effect of over 50% in size
Gal4-VP16 FLuc = VP16 counterscreen qHTS for inhibitors of ROR gamma transcriptional activity; actives 3.5% (n = 310,000); Potency, µM (top dose mostly 53.6 µM), without a hit: top-dose activity, negative = inhibition, actives largely listed as inhibitors; Drosophila S2 Gal4-VP16 UAS-luciferase, luminescence, 20 h;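 note: Gal4-VP16 expression switched on by copper sulfate through the metallothionein promoter; % is set by controls: 0 for no effect and ±100 for the full control effect; nearly all actives have a fitted effect of over 50% in size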
Numbers without * were called inactive; u = inconclusive; x = not tested or not shown; [ ] = another dose, or the depositor's remark. This is a sample that favours compounds with a hit; in the whole collection about 10% have one here. Calls come from the whole dose curve; as a rule, active = well fitted curve in the direction sought with a large enough effect; inconclusive = small, poorly fitted or top-dose-only effect, or another doubt; inactive = no such curve, though single readings can be large; an effect the other way counts as inactive or inconclusive. Potency is the fitted concentration of half-maximal effect.

SMILES	RORgamma inh	ELG1 repair inh	SW480 rereplic	MCF10A rerep	Gal4-VP16 FLuc
O=C(NC1=NCCS1)c1cc(-c2cccnc2)nc2ccccc12	11µM*	u	0%	-4%	-1%
O=C(NC1CCN(C(=S)NCc2ccco2)CC1)c1cccc(F)c1	-10%	2%	-2%	10%	6%
O=c1c(-c2nc3ccccc3s2)cccn1Cc1ccc(Cl)cc1	26%	u	u	3.3µM*	-9%
COc1ccccc1NC(=S)NCc1ccc2c(c1)OCO2	18µM*	5%	-2%	u	u
Cc1cc2oc(=O)cc(-c3ccccc3)c2c(C)c1-c1sccc1C=O	-10%	x	x	x	-4%
Cc1ccc(C(=O)/C=C/C(=O)c2ccc(C)cc2)cc1	5µM*	u	-3%	3.7µM*	u
O=C(O)CSc1cc(NS(=O)(=O)c2ccc(Br)cc2)c2ccccc2c1O	-39%	15µM*	u	u	-20%
Cc1ccc(C(=O)CCNc2ccc(Br)cc2)o1	19%	x	0%[9.22 µM]	u	21%
COCCCNC(=O)c1ccc2c(=O)n(Cc3ccccc3OC)c(=S)[nH]c2c1	-3%	-7%	-4%	4%	-4%
CCOC(=O)c1c(NC(=S)N2CCOCC2)sc2c1CCN(C(=O)OCC)C2	-23%	23µM*	u	u	-2%
C=C1[C@@H](OC(C)=O)CC[C@]2(C)[C@@H]1C[C@@H]1C[C@H](OC(C)=O)C(C)=C([C@@H](OC(C)=O)[C@@H]2OC(C)=O)C1(C)C	0%	-14%	2%	1%	1%
COc1ccc(OC)c(C2=NS(=O)(=O)N(C)C(C(=O)NCc3ccco3)=C2)c1	21%	1%	-6%	15%	1%
O=C(CN1CCN(C(=O)C2CC2)CC1)Nc1ccc(Cl)cc1F	x	-1%	-1%	6%	x
CCN(CC)S(=O)(=O)c1ccc(N2CCOCC2)c(NC(=O)c2sccc2C)c1	x	18µM*	3%	u	x
COc1ccccc1NC(=S)NC1CCC(CC2CCC(NC(=S)Nc3ccccc3OC)CC2)CC1 (centres undefined)	3.5µM*	-6%	-11%	u	3.2µM*
COc1ccccc1NC(=O)CSc1nc2nccnc2c(=O)n1Cc1cccs1	0%	-2%	-34%	8%	6%
Cc1nn(CC#N)c(=O)n1-c1ccccc1F	10µM*	7%	4%	0%	4%
O=S(=O)(Nc1cc(Sc2ncn[nH]2)c(O)c2ccccc12)c1ccccc1	7.9µM*	23µM*	10µM*	1µM*	7.1µM*
Oc1cccc(-c2nnc(-c3cccc(O)c3)nn2)c1	x	x	6%	-4%	x
O=C(NC1CCCCC1)C(c1ccc(F)cc1)N(C(=O)c1csnn1)C1CCCC1 (centres undefined)	-26%	3%	-1%	-4%	-4%
Cc1cc(Br)c(NC(=O)COC(=O)CC2CC3CCC2C3)c(Br)c1 (centres undefined)	x	6%	-6%	-33%	x
COc1cc(/C=N/Nc2nc(=O)[nH]nc2C)ccc1O	11µM*	-20%	15µM*	u	-13%
Cc1ccc(NC(=O)c2oc3ccccc3c2COC(C)C)cc1S(=O)(=O)N1CCOCC1	x	18µM*	2%	u	x
COc1cccc(C(=O)Nc2ncc3c(n2)CC(c2ccc(OC)cc2OC)CC3=O)c1 (centres undefined)	1%	u	6.5µM*	2.3µM*	4%
Cc1sc(NC(=O)CN(C(=O)c2ccccc2F)C2CCCC2)c(C(N)=O)c1C	-11%	16µM*	2%	0%	-9%
SMILES	RORgamma inh	ELG1 repair inh	SW480 rereplic	MCF10A rerep	Gal4-VP16 FLuc
CC(OC(=O)c1cccnc1Cl)C(=O)Nc1ccc2c(c1)OCCO2 (centres undefined)	16%	u	-7%	14%	1%
CCc1ccc(CCC(=O)N2CCN(S(=O)(=O)c3sc(C(=O)O)c(C)c3C(=O)O)CC2)cc1	x	x	-6%	-9%	x
COc1ccc(NC(=S)NCCc2c(C)[nH]c3ccc(OC)cc23)cc1	5.6µM*	u	-9%	-10%	u
C[n+]1nc(Nc2ccccc2)sc1-c1ccc(C(=O)O)cc1	7%	11%	x	x	6%
COc1ccc(S(=O)(=O)N2c3ccccc3OCC2C(C)(C)C)cc1 (centres undefined)	-10%	-54%	1%	-4%	16µM*
Cc1ccc(S(=O)(=O)c2ccc(NC(=O)c3c(F)cccc3F)cc2)cc1	24%	-8%	2%	10%	3%
O=C(Nc1nnc(-c2ccncc2)o1)c1ccc2ccccc2c1	1.1µM*	-5%	u	10%	0.56µM*
COCCNC(=O)CN1CCC(n2c(C)nc3cc(C(F)(F)F)ccc32)CC1	u	6%	-10%	-2%	-20%
S=C(c1c[nH]c2ccc(Br)cc12)N1CCOCC1	61%	0%	-22%	-6%	0%
CC(=O)c1cccc(NC(=O)Nc2cnn(Cc3ccc(Cl)cc3Cl)c2)c1	30%	26µM*	-2%	u	-2%
CC(=O)Nc1sc(NC(=O)c2ccco2)nc1-c1cccs1	11%	17%	-17%	u	22%
Cc1ccnc2nc(C(=O)Nc3nnc(-c4ccc(Cl)cc4)o3)nn12	-2%	11%	-6%	0%	-3%
CCN1C[C@@H]2[C@@H]3C(=O)N(C)C(=O)[C@@H]3[C@](Cc3ccccc3)(C1=O)N2C(=O)c1ccc(Cl)cc1	x	x	-6%	4%	x
O=C(Nc1ccccc1F)C(=Cc1sc(N2CCOCC2)nc1-c1ccccc1)C(=O)Nc1ccccc1F	28%	8.2µM*	u	3.3µM*	-24%
COc1ccc(CCNCC(O)COc2ccc(OC)cc2C(C)(C)C)cc1 (centres undefined)	u	-17%	23µM*	u	u
Cc1ccc2[nH]c(=O)c(CN(CCc3ccccc3)C(c3nnnn3Cc3ccco3)C(C)C)cc2c1 (centres undefined)	36%	18µM*	u	u	-4%
CCN(Cc1ccc2c(c1)OCCO2)C(=O)CSc1nc(C)nc2sc(C)c(C)c12	x	13µM*	-29%	u	x
O=C1S/C(=C\c2ccc(N3CCOCC3)o2)C(=O)N1Cc1ccc(F)cc1	u	1%	4%	u	7.1µM*
CCCCN(CCCC)C(=S)N/N=C/c1c(C)[nH]n(-c2ccccc2)c1=O	1.6µM*	u	u	u	5µM*
CCOc1ccc(N/C=C/C(=O)c2ccc(C)cc2)c([N+](=O)[O-])c1	2µM*	u	-3%	0%	u
O=C(Nc1ccncc1)C1(c2ccccc2)CCCC1	12%	u	u	15%	-11%
